HT1080NT lethal: kills 2HG-producing HT-1080-NT fibrosarcoma cells | Potency, µM (doses to about 46.1 µM), inactives show top-dose activity, negative = less viability, usual class: cytotoxic | 360,000 tested, 1.6% active | AID 686970 | HT-1080-NT fibrosarcoma viability, CellTiter-Glo ATP luminescence, 48 h;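 note: NT is the 2HG producing partner of a matched IDH1 knockdown line; 0% = DMSO-treated cells and -100% = media-only wells without cells; nearly all actives have a fitted effect of over 55% in size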
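Fibrosarcoma NT cells, 750 per well in 5% FBS RPMI, were exposed to compound for 48 hours. Viability: CellTiter-Glo luminescence.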
KB-V1 cytotox: KB-V1 MDR subline cytotoxicity; KB-V1 MDR cells viability, CellTiter-Glo, 72 h; Potency, µM (top dose mostly 46.1 µM), usual class: cytotoxic; 400,000 tested, 3.4% active; note: % is set by controls: 0 for no effect and ±100 for the full control effect; nearly all actives have a fitted effect of over 60% in size
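Potencies derive from concentration-effect curves fitted to normalized luminescence (CellTiter-Glo) of KB-V1 cells treated for 72 h at 37 degrees C in phenol-red-free DMEM containing 10% FBS.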
MCF10A rereplic: DNA re-replication induction in MCF 10a cells; MCF 10A DNA re-replication, Hoechst nuclear intensity, 48 h; Potency, µM (series often up to 46.1 µM), for the others: at the highest dose activity, positive = re-replication, usual class: activators; 350,000 tested, 2.9% active; AID 624296; note: % of control where 0% means no effect; nearly all actives have a fitted effect of over 50% in size
HT1080 IDH1KD tx: HT-1080 IDH1 knockdown cell toxicity (counter line) | 360,000 tested, 2% active | HT-1080 IDH1 knockdown viability, ATP luminescence, 48 h | Potency, µM (series often up to 46.1 µM), without a hit: at the top dose activity, negative = toxicity, usual class: cytotoxic | AID 686971;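 note: 0% = DMSO wells and -100% = cell-free medium wells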
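Using the IDH1-knockdown HT-1080 line run in the same batch and compound series as the NT line, viability after 48 h at 37 °C was determined by CellTiter-Glo luminescence and expressed as % activity.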
SW480 rereplic: DNA re-replication induction in SW480 cells; 340,000 tested, 1.8% active; Potency, µM (doses to about 46.1 µM), inactives show at the top dose re-replication activation, actives largely listed as activators; SW480 DNA re-replication, Hoechst DNA content imaging, 48 h; AID 624297; note: % of control where 0% means no effect; nearly all actives have a fitted effect of over 55% in size
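Cells (250 per well) received 23 nL compound or DMSO by pin tool and were kept 48 hr at 37 C, 5% CO2. Nuclei were then stained with Hoechst for 40 min and scanned for DNA content.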
KB-3-1 tox: KB-3-1 parental cell cytotoxicity | KB-3-1 viability, CellTiter-Glo ATP luminescence, 72 h | 400,000 tested, 1.4% active | Potency, µM (highest dose often 46.1 µM), actives largely listed as cytotoxic | AID 1347075; note: % is set by controls: 0 for no effect and ±100 for the full control effect; nearly all actives have a fitted effect of over 60% in size
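Here the drug-naive KB-3-1 line serves as comparator for MDR sub-line selectivity; cells received compound titrations, 72 h at 37 °C, then CellTiter-Glo readout.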
* hit, by the source's call; [ ] = another dose, or the depositor's remark. The list is not random: actives were taken first. Their share in the collection is about 7.9%. Calls come from the whole dose curve; as a rule, active = well fitted curve in the direction sought with a large enough effect; inconclusive = small, poorly fitted or top-dose-only effect, or another doubt; inactive = no such curve, though single readings can be large; an effect the other way counts as inactive or inconclusive. Potency is the fitted concentration of half-maximal effect.

For CCN1/C(=C\C=C(C(C)=O)C(C)=O)Sc2ccccc21 the results were HT1080NT lethal 1.9%, KB-V1 cytotox inactive, MCF10A rereplic 27.7%, HT1080 IDH1KD tx -11.3%, SW480 rereplic -4.2% and KB-3-1 tox inactive.
For O=C(Nc1nc(-c2cccnc2)cs1)c1cccc([N+](=O)[O-])c1 the results were HT1080NT lethal 8.0%, KB-V1 cytotox inactive, MCF10A rereplic -4.4%, HT1080 IDH1KD tx 0.7%, SW480 rereplic -5.5% and KB-3-1 tox inactive.
For CCCOc1ccc(F)cc1-c1cc(C(=O)NCc2ccccc2OC)[nH]n1 the results were HT1080NT lethal -19.6%, KB-V1 cytotox inactive, HT1080 IDH1KD tx 0.0% and KB-3-1 tox inactive.
Screening NC(=O)c1cc([N+](=O)[O-])ccc1NCc1cccc2ccccc12 returned HT1080NT lethal -14.9%, KB-V1 cytotox inconclusive, MCF10A rereplic inconclusive, HT1080 IDH1KD tx -29.2%, SW480 rereplic -31.5% and KB-3-1 tox inactive.
CC(=O)Nc1ccc(NC(=O)CSc2nc(=O)n(Cc3cccnc3)c3c2CCC3)cc1 was read as HT1080NT lethal 0.7%, KB-V1 cytotox inactive, MCF10A rereplic -3.1%, HT1080 IDH1KD tx 16.1%, SW480 rereplic -6.5% and KB-3-1 tox inactive.
Screening O=C(Nc1cccc(Nc2ccccc2)c1)c1cnn2c1NC(=C1CC1)C=C2C(F)F returned KB-V1 cytotox inactive and KB-3-1 tox inactive.
`CCCCOc1ccc(C(=O)NCC(=O)NCc2ccccn2)cc1` gave HT1080NT lethal -28.0%, KB-V1 cytotox inconclusive, MCF10A rereplic 57.0%, HT1080 IDH1KD tx -29.9%, SW480 rereplic inconclusive and KB-3-1 tox 0.517µM*.
Screening CCc1noc(C)c1C(=O)Nc1nc(-c2ccc(OC)cc2)cs1 returned HT1080NT lethal -9.3%, KB-V1 cytotox inactive, MCF10A rereplic 24.6%, HT1080 IDH1KD tx -17.4%, SW480 rereplic 18.4µM* and KB-3-1 tox inactive.
COC(=O)c1sc(=S)sc1C(=O)OC was read as HT1080NT lethal inconclusive, KB-V1 cytotox inactive, MCF10A rereplic inconclusive, HT1080 IDH1KD tx 31.6µM*, SW480 rereplic 0.7% and KB-3-1 tox inactive.
`c1ccc2c(c1)CCN(c1ncnc3nc[nH]c13)C2` gave HT1080NT lethal 14.6%, KB-V1 cytotox inactive, MCF10A rereplic 0.9%, HT1080 IDH1KD tx 10.7%, SW480 rereplic 0.4% and KB-3-1 tox inconclusive.
`Clc1ccccc1/C=N/Nc1cc(N2CCOCC2)ncn1` gave HT1080NT lethal -1.2%, KB-V1 cytotox inactive, MCF10A rereplic 0.2%, HT1080 IDH1KD tx 17.4%, SW480 rereplic 1.4% and KB-3-1 tox inactive.
Screening Cn1cnc([N+](=O)[O-])c1Cl returned HT1080NT lethal 12.1%, KB-V1 cytotox inactive, MCF10A rereplic inconclusive, HT1080 IDH1KD tx 11.6%, SW480 rereplic -12.7% and KB-3-1 tox inactive.
N#CCCn1nc(-c2ccccc2)cc1Nc1ccccc1NC(=O)C(F)(F)F was read as HT1080NT lethal -0.4%, KB-V1 cytotox 20.6µM*, MCF10A rereplic -2.0%, HT1080 IDH1KD tx 12.1%, SW480 rereplic -0.3% and KB-3-1 tox inactive.
`CCSC1=NSC2=NC(=O)/C(=C\c3coc4ccccc4c3=O)C(=N)N12` gave HT1080NT lethal 6.4%, KB-V1 cytotox inactive, MCF10A rereplic 18.4µM*, HT1080 IDH1KD tx 3.3%, SW480 rereplic inconclusive and KB-3-1 tox inactive.
For O=C(c1cnn(-c2ccccc2)c1)c1cc(Br)ccc1O the results were HT1080NT lethal 12.5%, KB-V1 cytotox inconclusive, MCF10A rereplic 3.4%, HT1080 IDH1KD tx 9.5%, SW480 rereplic -1.9% and KB-3-1 tox inactive.
Screening COc1ccc(NC(=O)c2cc(-c3cc(F)ccc3OCC3CCCO3)n[nH]2)cc1OC (stereo unspecified) returned HT1080NT lethal -26.8%, KB-V1 cytotox inactive, HT1080 IDH1KD tx inconclusive and KB-3-1 tox inconclusive.
Screening Cc1cc(C)c2nc(N3C(=O)C(O)=C(C(=O)c4ccco4)C3c3ccco3)sc2c1 (stereo unspecified) returned HT1080NT lethal inconclusive, KB-V1 cytotox inactive, MCF10A rereplic 18.4µM*, HT1080 IDH1KD tx inconclusive, SW480 rereplic 16.4µM* and KB-3-1 tox inactive.
`CC(C)C[C@H](NC(=O)[C@@H](Cc1c[nH]c2ccccc12)NC(=O)[C@@H](Cc1ccc(O)cc1)NC(=O)[C@@H](CO)NC(=O)[C@@H](Cc1c[nH]c2ccccc12)NC(=O)C(Cc1cnc[nH]1)NC(=O)C1CCC(=O)N1)C(=O)N[C@@H](CCCN=C(N)N)C(=O)N1CCC[C@@H]1C(=O)NCC(N)=O` (stereo partly specified) gave MCF10A rereplic -2.9% and SW480 rereplic -1.8%.
`CN(C)CC(CCC(CN(C)C)C(=O)c1ccccc1)C(=O)c1ccccc1` (stereo unspecified) gave HT1080NT lethal 3.26µM*, KB-V1 cytotox 8.2µM*, MCF10A rereplic inconclusive, HT1080 IDH1KD tx 5.8µM*, SW480 rereplic inconclusive and KB-3-1 tox 16.4µM*.
Screening CC(C)(C)c1csc(NC(=O)c2ccccc2O)n1 returned HT1080NT lethal inconclusive, KB-V1 cytotox inconclusive, MCF10A rereplic inconclusive, HT1080 IDH1KD tx inconclusive, SW480 rereplic -9.9%[9.22 µM] and KB-3-1 tox inconclusive.
`CCOC(=O)c1cccc(NC(=O)/C=C/c2ccc3c(c2)OCO3)c1` gave HT1080NT lethal inconclusive, KB-V1 cytotox inconclusive, MCF10A rereplic 9.2µM*, HT1080 IDH1KD tx inconclusive, SW480 rereplic 3.1% and KB-3-1 tox 10.3µM*.
For C=Cc1ccc(Cn2c(C)c(C(=O)NCc3cccc(C)c3)sc2=O)cc1 the results were HT1080NT lethal -20.7%, KB-V1 cytotox inconclusive, HT1080 IDH1KD tx inconclusive and KB-3-1 tox inactive.
`Cc1ccc(-n2c(C)cc(C(=O)C(=O)Nc3ccccc3)c2C)c(C)c1` gave KB-V1 cytotox inactive and KB-3-1 tox inactive.
Screening Cc1ccc(-c2noc(CCC(=O)NCCCN3CCN(c4cccc(Cl)c4)CC3)n2)cc1 returned HT1080NT lethal inconclusive, KB-V1 cytotox 16.4µM*, MCF10A rereplic inconclusive, HT1080 IDH1KD tx inconclusive, SW480 rereplic inconclusive and KB-3-1 tox 18.4µM*.
`C=CCn1c(C)cc(C(=O)CSc2nnc(NCc3ccccc3)s2)c1C` gave HT1080NT lethal inconclusive, KB-V1 cytotox 10.3µM*, MCF10A rereplic 3.66µM*, HT1080 IDH1KD tx inconclusive, SW480 rereplic inconclusive and KB-3-1 tox 13µM*.
For COc1cccc(C2CC(=O)Nc3cc4c(cc32)OCO4)c1OC(C)C (stereo unspecified) the results were KB-V1 cytotox inactive and KB-3-1 tox inactive.
